Many of the other results were omitted from the sample, so hits are more common in it than they were.
12-LOX inh: ALOX12 (human) lipoxygenase inhibition | Potency, µM (doses to about 108 µM), for inactives: top-dose activity change, negative = inhibition, usual class: inhibitors | purified 12hLO, xylenol orange hydroperoxide absorbance | AID 1671190 | actives 1.1% (n = 580,000); note: potency is the fitted concentration of half-maximal effect
Target sequence (P18054 whole entry, looked up): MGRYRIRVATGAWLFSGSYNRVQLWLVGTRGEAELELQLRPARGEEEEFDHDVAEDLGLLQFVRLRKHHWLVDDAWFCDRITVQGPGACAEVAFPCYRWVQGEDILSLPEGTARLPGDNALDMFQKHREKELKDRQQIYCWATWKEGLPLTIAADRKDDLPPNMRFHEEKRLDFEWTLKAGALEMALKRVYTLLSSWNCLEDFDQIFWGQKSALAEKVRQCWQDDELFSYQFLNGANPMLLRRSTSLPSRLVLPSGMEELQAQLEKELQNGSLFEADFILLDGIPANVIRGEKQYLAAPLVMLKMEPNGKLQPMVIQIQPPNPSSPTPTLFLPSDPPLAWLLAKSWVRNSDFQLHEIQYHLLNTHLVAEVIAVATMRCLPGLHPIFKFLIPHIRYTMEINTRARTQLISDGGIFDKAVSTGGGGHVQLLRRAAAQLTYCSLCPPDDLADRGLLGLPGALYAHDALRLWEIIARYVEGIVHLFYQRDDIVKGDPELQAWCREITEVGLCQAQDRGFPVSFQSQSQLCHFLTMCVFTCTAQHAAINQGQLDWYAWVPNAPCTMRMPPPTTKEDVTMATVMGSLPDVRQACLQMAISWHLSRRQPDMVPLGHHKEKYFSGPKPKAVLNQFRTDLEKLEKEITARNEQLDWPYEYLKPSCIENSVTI
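Purified human 12hLO at 150 nM in 25 mM Hepes, 0.01% Triton X-100, pH 7.0, preincubated 15 min at room temperature with compound. Reaction started with 40 uM arachidonic acid, 30 min at room temperature. Hydroperoxide measured by Fe-xylenol orange, 573/405 nm absorbance ratio.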
TDP1 cell CPT: DT40-hTDP1 cell growth loss with CPT; actives 12% (n = 420,000); Potency, µM (highest dose often 46.2 µM), without a hit: top-dose activity change, negative = growth inhibition, most hits filed as inhibitors; chicken DT40 Tdp1-/-;hTDP1 cells + 20 nM CPT, ATP luminescence, 48 h; note: potency is the fitted concentration of half-maximal effect; nearly all actives have a fitted effect of over 55% in size
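Cell growth measured by CellTiter-Glo luminescence after a minimum 48 h, 37 C compound exposure with 20 nM CPT in Tdp1-knockout DT40 cells stably expressing hTDP1, seeded 400/well; qHTS titration format.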
HT1080 IDH1KD tx: toxicity to HT-1080 IDH1 knockdown cells (counter line); HT-1080 IDH1 knockdown viability, ATP luminescence, 48 h; Potency, µM (highest dose often 46.1 µM), for inactives: top-dose activity, negative = toxicity, most hits filed as cytotoxic; actives 2% (n = 360,000); AID 686971;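 note: potency is the fitted concentration of half-maximal effect; 0% = DMSO wells and -100% = cell-free medium wells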
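In this qHTS, HT-1080 cells depleted of IDH1 are exposed for 48 h at 37 °C to compound titrations. Toxicity is scored from CellTiter-Glo luminescence, with DMSO as full viability and medium alone as none.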
DT40 TDP1 no CPT: qHTS for Inhibitors of human tyrosyl-DNA phosphodiesterase 1 (TDP1): qHTS in cells in absence of CPT | DT40 Tdp1-/- hTDP1 cells, no CPT, ATP luminescence, 48 h | Potency, µM (top dose mostly 46.2 µM), for inactives: at the highest dose activity change, negative = growth inhibition, usual class: inhibitors | actives 15% (n = 420,000) | AID 686978, 2013; note: potency is the fitted concentration of half-maximal effect; nearly all actives have a fitted effect of over 55% in size
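Luminescent ATP content (CellTiter-Glo) served as the growth readout. Knockout chicken DT40 cells expressing human TDP1 were exposed to compounds without camptothecin for a minimum 48 hr at 37 °C.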
HT1080NT lethal: kills 2HG-producing HT-1080-NT fibrosarcoma cells; HT-1080-NT fibrosarcoma viability, CellTiter-Glo ATP luminescence, 48 h; Potency, µM (highest dose often 46.1 µM), inactives show top-dose activity, negative = less viability, usual class: cytotoxic; actives 1.6% (n = 360,000); AID 686970;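 note: NT is the 2HG producing partner of a matched IDH1 knockdown line; potency is the fitted concentration of half-maximal effect; 0% = DMSO-treated cells and -100% = media-only wells without cells; nearly all actives have a fitted effect of over 55% in size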
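HT-1080-NT; 750 cells/well; 5% FBS RPMI; 48 h compound, 37 degrees C; CellTiter-Glo luminescence; curve fitting and curve-class assignment.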
IL1B secr inh: inhibitors of inflammasome signaling (IL-1 beta secretion) | THP-1 LPS/ATP IL-1B secretion, AlphaLISA, 16 h; hits give low values | activity change, % at 57.5 µM | actives 4.7% (n = 360,000) | AID 743279; in the data active = activity change below about -50%; inconclusive = mostly about -30% to -49%
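THP-1 cells pretreated 1 hr with compounds (up to 57.5 uM final), then stimulated with LPS (250 ng/mL final) plus ATP (1.25 mM final); secreted IL-1B measured by AlphaLISA after 16 hr, decreased signal indicating inhibition.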
* hit, by the source's call; u = inconclusive; x = not tested or not shown; ! = not active in a repeat; [ ] = remark or other dose. Unless noted, calls come from the whole dose curve; as a rule, active = well fitted curve in the direction sought with a large enough effect; inconclusive = small, poorly fitted or top-dose-only effect, or another doubt; inactive = no such curve, though single readings can be large; an effect the other way counts as inactive or inconclusive. Unless noted, % is set by controls: 0 for no effect and ±100 for the full control effect.

SMILES | 12-LOX inh | TDP1 cell CPT | HT1080 IDH1KD tx | DT40 TDP1 no CPT | HT1080NT lethal | IL1B secr inh
CN1CC2(Cc3c1ccc1ccccc31)C(=O)OC(C)(C)OC2=O | u | u | u | u | 23.1µM* | 0.0
Cc1ccc2nc(-c3ccc(Cl)cc3)cc(C(=O)OCC(=O)c3ccccc3)c2c1 | -0.4% | u | x | 20.6µM* | x | x
CCCCN1C(=O)C(CC(=O)NCCN2CCOCC2)CC(C(=O)N(CC)CC)=C1C (stereo not given) | 0.2% | 6.3% | 13.7% | -13.9% | 6.7% | 5.1
O=C(NCCCNC(=O)c1c(F)cccc1F)c1c(F)cccc1F | 1.0% | -20.1% | 6.8% | 28.0% | -10.7% | 37.4
Fc1ccccc1CNCCC(Cc1ccccc1)c1ccc2c(c1)OCO2 (stereo not given) | -39.5% | u | u | u | 16.4µM* | -97.8*
COc1ccc(NC(=O)N[C@H]2[C@H](O)[C@@H](Oc3ccccc3)[C@@H]3OC[C@H]2O3)cc1 | 13.3%[176 µM] | x | x | x | x | x
COc1ccc(C)cc1NC(=O)NC1CC(=O)N(c2ccc3c(c2)OCCO3)C1 (stereo not given) | 1.6% | -29.0% | -0.4% | -5.3% | 1.4% | -1.7
Cc1nc(CC(=O)Nc2nn(C)c3cccc(Oc4cccnc4)c23)cs1 | 8.4% | x | x | x | x | x
CN(C)c1nc(NCc2ccccc2)nc(N/N=C/c2ccc3c(c2)OCO3)n1 | -1.3% | u | -25.4% | 16.4µM* | -16.9% | -14.0
C=CC[C@]12C=C(OC)C(=O)C(OC)=C1O[C@@H](c1ccc3c(c1)OCO3)[C@H]2C | -7.4% | -10.3% | 0.9% | -8.8% | -2.8% | -8.3
CCC(C)NCCCOc1c(C)cc(C)cc1Br (stereo not given) | u | u | u | 11.6µM* | u | -76.2*
O=C(Cc1c[nH]c2ccccc12)N1CC2CC(C1)[C@H]1CCCC(=O)N1C2 (stereo not given in full) | 5.4% | x | x | x | x | x
COc1cccc(N/C=C(\C#N)c2ccc(OCCCF)cc2)c1 | 0.0% | 18.4µM* | 13.2% | u | 2.6% | -51.8*
CCOC(=O)c1cc(NC(=O)c2ccc(C(C)(C)C)cc2)c(=O)n2c1oc1cc(Cl)ccc12 | -34.1% | x | x | x | x | x
CCCN1C(=O)/C(=C\c2ccncc2)SC1=Nc1ccccc1 | 4.2% | u | -13.1% | u | -11.3% | -98.3*
OC[C@@H]1[C@@H](c2ccccc2)C(c2ccc(F)cc2)=NN1c1ccccc1 | x | u | u | u | u | -10.8
CC1CC(C)(C)NC(=S)N1CC(=O)NCc1ccc2c(c1)OCO2 (stereo not given) | u | -1.3% | 18.2% | -25.9% | 15.1% | 1.3
Cc1cccc(Cc2cnc(NC(=O)c3n[nH]c(=O)c4ccccc34)s2)c1Cl | -24.6% | x | x | x | x | x
COc1cc2c(cc1OC)C(COc1ccc3c(C)cc(=O)oc3c1)N(C(=O)c1ccco1)CC2 (stereo not given) | -24.6% | u | 5.5% | 20.6µM* | -7.1% | -6.5
Cc1nn(C)cc1CN(C)C(=O)c1cc(-c2ccccc2)nc2ccc(Br)cc12 | -15.7% | 16.4µM* | -19.2% | 14.6µM* | -4.5% | -6.3
C=C(C)/C=C1/C(Cc2ccccc2)N(CC2CC2)C(=N)N1C(=O)OCc1ccccc1 (stereo not given) | 0.0% | x | x | x | x | x
Cc1cccc(C(=O)N2C[C@@H](COc3ccccc3)[C@H](C(N)=O)C2)n1 | 35.8% | x | x | x | x | x
O=C(CSc1nnc(SCc2cccc3ccccc23)s1)N/N=C/c1c[nH]c2ccccc12 | -16.5% | u | u | 16.4µM* | -18.6% | 30.6
O=C(O)COc1ccccc1/C=N/NC(=O)CSc1nnc(SCc2cccc3ccccc23)s1 | -18.2% | -7.4% | 10.5% | u | 0.0% | 5.4
Cc1ccc(C)c(C(C)NC(=S)NCc2ccc(F)cc2)c1 (stereo not given) | u | 23.1µM* | u | u | u | 40.0
SMILES | 12-LOX inh | TDP1 cell CPT | HT1080 IDH1KD tx | DT40 TDP1 no CPT | HT1080NT lethal | IL1B secr inh
CCCCNC(=S)NCC(c1ccccc1)c1c[nH]c2ccccc12 (stereo not given) | 44.7µM* | 12.4% | u | u | u | -19.5
CCc1nnc(NC(=O)c2nc(S(=O)(=O)Cc3cccc(C)c3)ncc2Cl)s1 | 1.8% | 5.8µM* | 10.3µM* | 5.17µM*! | 23.1µM* | -102.1*
Clc1ccccc1-c1nnc2sc(-c3ccc(Br)o3)nn12 | -4.1% | -27.2% | -9.6% | -23.2% | 1.0% | -51.5*
O=C(Nc1ccc(Cl)cn1)c1ccc(Oc2ccccc2)cc1 | 8.5% | 3.0% | -2.7% | u | -14.5% | -67.0*
CCOC(=O)C(CC)Sc1ccc2nnc(-c3ccc(F)cc3)n2n1 (stereo not given) | x | 20µM* | x | u | x | x
COc1cccc(Nc2nc(N)c([N+](=O)[O-])c(N3CCOCC3)n2)c1 | 0.0% | u | 4.8% | 23.1µM* | 10.1% | 15.6
Clc1ccc(-c2csc(NC3CC3)n2)cc1Cl | 10µM* | x | x | x | x | x
CCCN1C(=O)/C(=C/c2ccc(C)o2)SC1=Nc1ccc(OC)cc1 | 12.6µM* | 9.2µM* | u | 8.2µM* | u | -12.1
c1ccc2nc(-c3ccc(N4CCOCC4)cc3)ccc2c1 | 0.0% | -21.4% | 5.2% | -23.1% | 4.3% | 36.6

From PubChem BioAssay
